Results: paper PMC12864922, “TDP-43 directly inhibits mRNA accumulation in neurites through modulation of mRNA stability”
The full ranking holds about 9,900 sequences; the median of “r (bound/input frequency ratio)” is about 0.7, and the highest 2% start at about 6.5. Shown is part of a subset that was picked to be rich in the highest values.

B1: ENSMUSG00000004113.29|Cacna1b (ssRNA)
RNA: GGGAGUUCUACAGUCCGACGAUCGCUUCGAUAUCCGCAUGCUACACUCACCUUUGAAGAGGCAGUGGCCACCAACUCUGGCCGCUCCUCCAGGACUUCCUAUGUGUCCUCCCUCACUUCCCAAUCCCACCCUCUCCGCCGUGUACCCAAUGGCUAUCACUGCACUUUGGGACUCAGCACUGGCGUCCGGGCGCGGCACAGCUACCACCACCCCGAUCAGGACCACUGGUGCUAGCUGCACCACGACCACCCAUGUACCAGCUCCAUGGGUGAGGGUUCCAGUUGAUGAGUUUUAUCAUCCGCUCUCUUGCGGUCGCACUAGUGUGGAAUUCUCGGGUGUCAAGG
B2: ENSMUSG00000034801.222|Sos2 (ssRNA)
RNA: GGGAGUUCUACAGUCCGACGAUCGCUUCGAUAUCCGCAUGCUAUGUAAGUCUGGAACAAAAGUGUCUUAUGGCAUAAGAACCAACUGCCAUUGUCAAACCUAUUAACUGUCUUUAAUCUCGUGUUAACUGAAAUUUUUGAAAAGUUUUUCCAGAUUAGUAAUAUUUAAACAGAAAAUACUUUAAAAAGCUUUAUUAAAUUUUUUAAUCAGGAUAAAGCUUUGCCAUUUGGAUACUAUCAUUCAAAGUGAUCAAGGUAUGUAUGUUAUGCUGAUAGUGCAGUAGCAGCCAUUGUAAAGUAGCCACUCUUGCGGUCGCACUAGUGUGGAAUUCUCGGGUGUCAAGG
B3: ENSMUSG00000061578.107|Ksr2|134:138;220:225 (ssRNA)
RNA: GGGAGUUCUACAGUCCGACGAUCGCUUCGAUAUCCGCAUGCUAGGCCUCUCUGGGGACCAGUCCCUGGCCUUCACCCUUCUCCCAUUUUGUAAGAACACUGUUCUAACUCACCUCAUGCCCACGCUACCCUGGGCAACUGGAGAACACCAUAGCGUUUCAGCUGAUGUGACAUUUGCACACACCUUUACCAGUUCACCAUCAUUCAUGGCUUCCCCCAAAGUCCCGAGUCCUGAGAACCGGGGCUGUGGCAAGAGAGUUCUGCACACAUCUCUCUGUGGGGCUAGCAAUGCCGGGGUUAAGUUCUCUUGCGGUCGCACUAGUGUGGAAUUCUCGGGUGUCAAGG
B4: ENSMUSG00000031028.253|Tub (ssRNA)
RNA: GGGAGUUCUACAGUCCGACGAUCGCUUCGAUAUCCGCAUGCUAAGCUCUUGCCUGUGUGCCAUCUGUGAGAAGCUUCUUGGAGCUGAGACACCAGAGGGAAGCAAAGAGCAUUUAGACAUUGCUUUUUGCUUUGAAAUAGAUAUGUUUGGAAACGCUAAGUAGAAGUUUAAAAAGUAGAGUCAUGUAGAGUCAUGCUUUGAAUAUGUGGGUCAUGCUUUAGAUAUGAAGAGGCUAUGCAGGUAAGGAGGCUGGAUUGAUGUAAAUGGAAGUAGUACUUUAAGAAAGCUCUAGAUUUCCCAGGUCUCUUGCGGUCGCACUAGUGUGGAAUUCUCGGGUGUCAAGG

Each binder was assayed against TDP-43 (Homo sapiens, UniProt Q13148 1-414) (assay: RNA Bind-n-Seq with designed 260-mer pool; 25 mM Tris-HCl, 150 mM KCl, 3 mM MgCl2, BSA (printed 500 mg/mL), 20 units/mL SUPERase IN; pH not stated; 500 nM RNA pool, 1 h, 4 C; TDP-43 5, 50, 500 nM; high values mean tight binding). Details: protein: recombinant; tags: SBP (GST cleaved off with PreScission; pGEX-GST-SBP).
In short: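 Streptavidin beads captured recombinant SBP-tagged TDP-43 at 5, 50 or 500 nM, and the beads were incubated for 1 h at 4 °C with 500 nM of an in vitro-transcribed pool of 260-nt 3′ UTR oligos in 25 mM Tris-HCl, 150 mM KCl, 3 mM MgCl2, BSA and SUPERase IN. After washing, bound RNA was eluted with biotin, reverse transcribed, PCR-amplified and sequenced. Binding is reported as R, the mapped-read-normalized abundance of each oligo in the bound sample divided by its abundance in the input. Two independent protein batches served as duplicates.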

Sequence of TDP-43 (Q13148 whole entry): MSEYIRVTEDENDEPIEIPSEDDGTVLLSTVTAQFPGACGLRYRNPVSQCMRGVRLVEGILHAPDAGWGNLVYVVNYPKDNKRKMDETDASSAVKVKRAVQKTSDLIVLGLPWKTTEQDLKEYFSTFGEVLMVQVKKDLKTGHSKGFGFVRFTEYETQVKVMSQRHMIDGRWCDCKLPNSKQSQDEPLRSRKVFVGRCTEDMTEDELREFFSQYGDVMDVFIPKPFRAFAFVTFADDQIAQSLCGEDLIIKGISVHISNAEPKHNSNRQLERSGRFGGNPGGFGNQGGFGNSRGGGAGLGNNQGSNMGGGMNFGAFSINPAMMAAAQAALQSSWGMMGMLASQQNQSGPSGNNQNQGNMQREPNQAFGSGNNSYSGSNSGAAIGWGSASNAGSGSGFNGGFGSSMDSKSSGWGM

Binder | binding signal
B1 | 0.399 R (bound/input frequency ratio)
B2 | 0.0419 R (bound/input frequency ratio)
B3 | 0.895 R (bound/input frequency ratio)
B4 | 2.03 R (bound/input frequency ratio)
